Screens: PubChem, several laboratories
Compounds with a hit are over-represented: about 2% of the library has one in this group of screens.
Shn3 3UTR inh – Schnurri-3 reporter inhibition in Clone20 osteoblasts; actives 0.52% (n = 360,000); Clone20 osteoblast Shn3 3'UTR firefly luciferase, 24 h; inhibition, % at 12.5 µM;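 active = mean inhibition of at least 75% with every replicate also reaching 75%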;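 note: 0% = median of neutral control wells and 100% = pilot-screen positive control compound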
PAX8 inh HTS – PAX8 transcriptional activity inhibition | actives 1.2% (n = 360,000) | RMG-I TPO-luciferase reporter, SteadyGlo, 24 h | inhibition, % at 12.6 µM;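 active = mean replicate inhibition at least 60% with every replicate also reaching 60%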;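 note: luciferase light reporting Pax8 driven TPO promoter activity; plate controls were median of neutral control wells for no effect and mitoxantrone controls for full effect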
KKLEB cytotox – counter-screen for CF NF-kB inhibitors: cytotoxicity | KKLEB CF airway cells viability, ATPlite luminescence, overnight; stronger effect = lower value; cells stimulated with P. aeruginosa culture filtrate | activity change (cytotoxicity), % at 5 µM | actives 0.36% (n = 360,000) | AID 602141;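 active = corrected activity change at or below -50% at 5 µM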
LGR2 antag – Drosophila LGR2 receptor signaling inhibition. HEK293 LGR2, CRE-luciferase, bursicon-stimulated, 4 h. inhibition, % at 9.99 µM. actives 0.35% (n = 380,000);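 active = drop in luminescence signal, shown as inhibition above about 50% in the replicate tests, limit read from the data, passing the limit was not always enough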;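 note: agonist challenge used bursicon conditioned medium at about half maximal strength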
EWS-Fli inh – EWS/Fli transcriptional activity inhibition | actives 0.67% (n = 350,000) | A673 NR0B1-luciferase reporter, viability-normalised | inhibition, % at 12.6 µM;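 active = mean inhibition of at least 50% after viability correction, with every replicate also passing that limit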;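 note: firefly luciferase signal divided by Alamar Blue viability fluorescence both relative to DMSO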
CF NFkB inh – blocks PAF-induced NF-kB reporter in cystic fibrosis cells; actives 0.86% (n = 360,000); AID 588850; KKLEB NF-kB-GFP reporter, GFP fluorescence overnight; inhibition, % at 5 µM;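 active = at least 50% inhibition at 5 µM, scaled per plate between neutral and stimulator controls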;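 note: PAF is a Pseudomonas aeruginosa culture filtrate used as stimulus; plate controls were PAF-stimulated DMSO wells for no effect and unstimulated DMSO wells for full effect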
Starred values were filed as active, the others as inactive.

Screening COCC(=O)Nc1ccc2c(c1)C(=O)N(C)C[C@@H](OC)[C@H](C)CN(C(=O)c1ccccc1F)[C@H](C)CO2 returned PAX8 inh HTS 1, LGR2 antag 1 and EWS-Fli inh 1.
For C[C@@H]1CN([C@H](C)CO)C(=O)c2cc(NC(=O)Nc3ccc(F)cc3)ccc2O[C@@H](C)CCCCO[C@H]1CN(C)S(=O)(=O)c1ccc(F)cc1 the results were PAX8 inh HTS 86*, LGR2 antag 18 and EWS-Fli inh 2.
`COc1cccc(S(=O)(=O)N2CC[C@@H]3[C@@H](CO)Nc4ccc(-c5ccccc5OC)cc4[C@@H]32)c1` gave PAX8 inh HTS 80*, LGR2 antag 0 and EWS-Fli inh 5.
`Cc1cc(C(=O)N2CC=C(c3ccccc3)CC2)c2ccccc2n1` gave Shn3 3UTR inh 37, PAX8 inh HTS 46, KKLEB cytotox -4, LGR2 antag -16, EWS-Fli inh 72* and CF NFkB inh 31.
Screening C[C@H](CO)N1C[C@H](C)[C@H](CN(C)C(=O)Nc2cccc3ccccc23)OCCCC[C@H](C)Oc2ccc(N(C)C)cc2C1=O returned PAX8 inh HTS -18, LGR2 antag 15 and EWS-Fli inh 67*.
`O=c1cc(-c2cccc(F)c2)[nH]c2ccccc12` gave Shn3 3UTR inh -10, PAX8 inh HTS 57, KKLEB cytotox -4, LGR2 antag -17, EWS-Fli inh 66* and CF NFkB inh 34.
Cc1ccccc1-c1ccc([C@H]2[C@H]3CN(S(C)(=O)=O)CC(=O)N3[C@H]2CO)cc1 was read as LGR2 antag -17 and EWS-Fli inh 2.
`COc1ccc(C[C@H]2CN3C(=NC[C@@H]3C(C)C)N2CCNC(=O)CCC2CCCCC2)cc1` gave Shn3 3UTR inh 66, PAX8 inh HTS -3, KKLEB cytotox -11, LGR2 antag -28, EWS-Fli inh 7 and CF NFkB inh 10.
O=C(C[C@@H]1C[C@H]2c3cc(NS(=O)(=O)c4ccc(F)cc4)ccc3O[C@H]2[C@@H](CO)O1)NCc1ccncc1 was read as LGR2 antag -6 and EWS-Fli inh 5.
Screening C/C(Cl)=C\Cn1c(O)c(N=NC(N)=S)c2ccccc21 returned Shn3 3UTR inh 11, PAX8 inh HTS 3, KKLEB cytotox -34, LGR2 antag 14, EWS-Fli inh 57* and CF NFkB inh 24.
O=C(Nc1ccc(CN2CCOCC2)cc1)c1ccc(-c2cccc(Cl)c2)o1 was read as Shn3 3UTR inh -7, KKLEB cytotox 2 and CF NFkB inh -18.
For COc1cccc(S(=O)(=O)N2C[C@@H]3N[C@H](C2)C3c2ccc(-c3ccccc3OC)cc2)c1 (stereo partly specified) the results were PAX8 inh HTS -9, LGR2 antag -5 and EWS-Fli inh -2.
C[C@H]1CN([C@@H](C)CO)C(=O)c2cc(N(C)C)ccc2O[C@H]1CN(C)Cc1ccncc1 was read as PAX8 inh HTS 2, LGR2 antag -18 and EWS-Fli inh 3.
`CC1(C)CC(=O)C=C(N2CCNCC2)C1` gave Shn3 3UTR inh 15, PAX8 inh HTS -8, KKLEB cytotox -3 and CF NFkB inh 12.
Screening C[C@H](CO)N1C[C@H](C)[C@H](CN(C)C(=O)Nc2ccc3c(c2)OCO3)Oc2c(NC(=O)Nc3ccccc3)cccc2C1=O returned PAX8 inh HTS 72*, LGR2 antag -16 and EWS-Fli inh -35.
For COc1ccc(CN(C)C[C@H]2OCCCC[C@H](C)Oc3ccc(NC(=O)Nc4ccccc4)cc3C(=O)N([C@H](C)CO)C[C@H]2C)cc1 the results were PAX8 inh HTS 7, LGR2 antag 5 and EWS-Fli inh 65*.
`C[C@H](CO)N1C[C@H](C)[C@@H](CN(C)S(=O)(=O)CC(F)(F)F)OCc2ccccc2-c2c(n(C)c3ccccc23)C1=O` gave PAX8 inh HTS 8, LGR2 antag 1 and EWS-Fli inh -7.
`CS(=O)c1nc(-c2ccc(Br)cc2)cc(-c2ccccc2)c1C#N` (stereo unspecified) gave Shn3 3UTR inh 76, KKLEB cytotox -31, LGR2 antag 97*, EWS-Fli inh 16 and CF NFkB inh 14.
CCCCCCCCn1c2c(c(=N)c3ccccc31)CCC2 was read as Shn3 3UTR inh 91*, PAX8 inh HTS 80*, KKLEB cytotox -26, LGR2 antag inconclusive, EWS-Fli inh 42 and CF NFkB inh 34.
O=C1NC(=S)SC1=Cc1ccccc1Cl was read as Shn3 3UTR inh 1, PAX8 inh HTS -28, KKLEB cytotox -1, EWS-Fli inh 0 and CF NFkB inh 44.
C[C@H](CO)N1C[C@H](C)[C@H](CN(C)Cc2ccc(Cl)c(Cl)c2)OCCCC[C@H](C)Oc2ccc(NC(=O)c3ccccc3)cc2C1=O was read as PAX8 inh HTS 7, LGR2 antag -4 and EWS-Fli inh 6.
Screening Cn1nnnc1Sc1ncnc2scc(-c3ccccc3)c12 returned Shn3 3UTR inh 8, PAX8 inh HTS 91*, KKLEB cytotox -24, LGR2 antag 29 and CF NFkB inh 38.
CN(C)CC(=O)N1CC[C@@H]2[C@H]1c1cc(Br)ccc1N(C)[C@H]2CO was read as PAX8 inh HTS -3, LGR2 antag 15 and EWS-Fli inh -16.
N#Cc1cccc(-c2ccc([C@H]3[C@@H](CO)N4CCCCN(S(=O)(=O)c5ccccc5)C[C@H]34)cc2)c1 was read as PAX8 inh HTS -2, LGR2 antag 6 and EWS-Fli inh 8.
Screening COc1cc(/C=N/NC(=O)C23CC4CC(CC(C4)C2)C3)cc(Br)c1O returned Shn3 3UTR inh 11, PAX8 inh HTS 67*, KKLEB cytotox 8, LGR2 antag 7, EWS-Fli inh 3 and CF NFkB inh -12.
Screening Cn1c2ccccc2c(=O)c2ccc(C#CC3(N)CCCCC3)cc21 returned Shn3 3UTR inh -60, PAX8 inh HTS -147, KKLEB cytotox -20, LGR2 antag 5, EWS-Fli inh -86 and CF NFkB inh -7.
Clc1ccccc1/C=C/c1nc(-c2ccccn2)no1 was read as PAX8 inh HTS 45, KKLEB cytotox -38, LGR2 antag 98*, EWS-Fli inh 67* and CF NFkB inh 6.
For Cc1ccc(S(=O)(=O)Nc2ccc3c(c2)C(=O)N([C@H](C)CO)C[C@H](C)[C@H](CN(C)Cc2ccc(Cl)c(Cl)c2)OCCCC[C@@H](C)O3)cc1 the results were PAX8 inh HTS 45, LGR2 antag -8 and EWS-Fli inh -19.
`COC1=CC(=O)C=C(OC)C1=O` gave Shn3 3UTR inh 97*, PAX8 inh HTS 78*, KKLEB cytotox -9, LGR2 antag -3, EWS-Fli inh 63* and CF NFkB inh 24.
